A number with no mark means an inactive call. No rule for the calls is given here.
These compounds were tested on HIV-1 nucleocapsid protein NCp7 (binding to TG oligonucleotide) (assay: HIV Nucleocapsid (AID 346;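 also: potency is for inhibitors that block NC binding and lower polarization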)). Details: HIV-1 NC / fluorescein-TGTGTGTG probe, fluorescence polarization.
Method: NCGC Assay Overview: HIV-1 nucleocapsid protein (HIV-1 NC) is a small (6.5 kDa) basic zinc-finger protein which participates in packaging of viral genomic RNA. The spacing and metal-chelating residues (3 Cys, 1 His) of the Cys-X2-Cys-X4-His-X4-Cys Zn fingers are conserved among all known retroviruses (J. Med. Chem. 1998, 41, 1371-1381). HIV-1 NC was assayed for its binding to the consensus sequence single-stranded 5'-TGTGTGTG. […] High salt was included to increase the stringency of binding and inhibitor screen. Reducing agents and zinc were present to stabilize the nucleocapsid zinc-finger protein.
NCGC Assay Protocol Summary: Buffer. Hepes pH 7.5, 250mM NaCl, 1uM ZnCl2. 0.004% polyethylene glycol 20000. TCEP (100 uM) and 2-Mercaptoethanol (5 mM), added fresh the day of the experiment. Reagents/Controls. 10 nM TG4xF only in columns 3 and 4 as negative control. 10 nM TG4xF/100 nM HIV-1 NC in columns 1, 2, 5-48. Titration of control compound NSC-13778 (from 20 mM, then 1:2) pin-transferred to column 2. Assay Steps. Two uL of reagents were dispensed to 1536-well Kalypsys black plates. The plates were centrifuged for 1 min at 1000 rpm. Compounds and controls (20 nL) were transferred via Kalypsys PinTool. The plates were incubated for 1 hr at room temperature, and then read on ViewLux (Perkin-Elmer). High-throughput CCD imager using fluorescein polarization filter set and 45 seconds exposure time.
Potency is read from the fitted curve at half-maximal effect.

| Structure (SMILES) | Potency |
| --- | --- |
| O=C(Nc1ccccc1)N1CC2(CCN(C(=O)Oc3ccccc3)CC2)C1 | > 20 µM |
| Clc1ccccc1-c1cncnc1NCCc1cnc[nH]1 | > 20 µM |
| CC(C)NC(=O)N1CCCC2(CCN(C(=O)Oc3ccccc3)CC2)C1 | > 20 µM |
| Cc1ccccc1-c1cncnc1NCCc1cnc[nH]1 | > 20 µM |
| c1csc(CN2CC3(CCNCC3)C2)n1 | > 20 µM |
| c1ccc(N2CC[C@@]3(CCCNC3)C2)cc1 | > 20 µM |
| COc1ccc(NC(=O)N2CCC3(CC2)CCN(C(=O)Oc2ccccc2)CC3)cc1 | > 20 µM |
| O=C(c1csnn1)N1CCC[C@@]2(CCN(Cc3ccncc3)C2)C1 | > 20 µM |
| N#Cc1cccc(NC(=O)N2CC[C@@]3(CCCN(C(=O)Oc4ccccc4)C3)C2)c1 | > 4 µM |
| CN1CCC2(CC1)CCN(C(=O)c1ccco1)CC2 | > 20 µM |
| O=C(Oc1ccccc1)N1CCC2(CCN(Cc3ccncc3)CC2)CC1 | > 20 µM |
| CN1CC[C@@]2(CCCN(C(=O)c3csnn3)C2)C1 | > 20 µM |
| CN1CCN(c2ncc3ncc(=O)n(C)c3n2)CC1 | > 20 µM |
| c1ccc(CN2CCC3(CCNCC3)CC2)cc1 | > 20 µM |
| c1cnc(N2CC[C@@]3(CCCNC3)C2)nc1 | > 20 µM |
| O=C(Oc1ccccc1)N1CCC2(CC1)CN(C(c1ccccc1)c1ccccc1)C2 | > 20 µM |
| O=C(c1csnn1)N1CCC2(CC1)CN(Cc1ccncc1)C2 | > 20 µM |
| CS(=O)(=O)N1CCC2(CCCN(Cc3ccncc3)C2)CC1 | > 20 µM |
| CN1CC[C@@]2(CCCN(C(=O)Oc3ccccc3)C2)C1 | > 20 µM |
| Cc1noc(C)c1C(=O)N1CCC[C@@]2(CCN(CC(C)C)C2)C1 | > 20 µM |

| Structure (SMILES) | Potency |
| --- | --- |
| CN1CC[C@@]2(CCCN(C(=O)c3ccncc3)C2)C1 | > 20 µM |
| COc1ccc(NC(=O)N2CC3(CCN(C(=O)Oc4ccccc4)CC3)C2)cc1 | > 20 µM |
| c1ccc(N2CCC3(CCNCC3)CC2)nc1 | > 20 µM |
| N#Cc1ccc(CN2CCCC3(CCN(C(=O)Oc4ccccc4)CC3)C2)cc1 | > 20 µM |
| O=C(Oc1ccccc1)N1CCC[C@@]2(CCN(Cc3cc(C(F)(F)F)cc(C(F)(F)F)c3)C2)C1 | > 20 µM |
| CC(C)NC(=O)N1CCC2(CC1)CCN(C(=O)Oc1ccccc1)CC2 | > 20 µM |
| c1ccc(N2CC3(CCNCC3)C2)nc1 | > 20 µM |
| N#Cc1ccc(CN2CCC3(CC2)CCN(C(=O)Oc2ccccc2)CC3)cc1 | > 20 µM |
| c1cnc(N2CCC3(CCNCC3)CC2)nc1 | > 20 µM |
| COc1ccccc1CN1CC[C@@]2(CCCN(C(=O)Oc3ccccc3)C2)C1 | > 20 µM |
| COCC(=O)N1CCC2(CCCN(Cc3ccncc3)C2)CC1 | > 20 µM |
| c1cc(CN2CCC3(CCNCC3)CC2)ccn1 | > 20 µM |
| CN1CCCC2(CCN(C(=O)c3ccco3)CC2)C1 | > 20 µM |
| O=C(Nc1cccc(F)c1)N1CCCC2(CCN(C(=O)Oc3ccccc3)CC2)C1 | > 20 µM |
| CC(C)CN1CCC2(CC1)CCN(C(=O)Oc1ccccc1)CC2 | > 20 µM |
| CC(C)CN1CC2(CCN(C(=O)Oc3ccccc3)CC2)C1 | > 20 µM |
| O=C(Oc1ccccc1)N1CCC2(CCCN(Cc3ccccc3)C2)CC1 | > 20 µM |
| O=C(Nc1ccccc1)N1CCC2(CC1)CCN(C(=O)Oc1ccccc1)CC2 | > 20 µM |
| c1cnc(N2CC3(CCNCC3)C2)nc1 | > 20 µM |
| CN1CCCC2(CCN(C(=O)c3ccncc3)CC2)C1 | > 20 µM |

Reference: PubChem BioAssay (NCATS)
